Screening results deposited in PubChem BioAssay by National Center for Advancing Translational Sciences (NCATS).
IMPase inh: qHTS Assay for Identifying the Cell-Membrane Permeable IMPase Inhibitors; CHO-M1 cells, IP1 accumulation, HTRF TR-FRET ratio; inhibition (IP1 accumulation), % at 46.1 µM; 120,000 tested, under 10 active; AID 901, 2007; active = well fitted curve in the direction sought with a large enough effect in the signal ratio, not every such curve was filed as active; inconclusive = small, poorly fitted or top-dose-only effect, or a change in a side signal; inactive = no such curve, though single readings can be large or run the other way; the % refers to the signal ratio;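 note: cells stimulated with carbachol in lithium chloride buffer; plate controls were DMSO basal wells for no effect and reference inhibitor wells for full effect; higher means more IMPase inhibition seen as more IP1 and lower FRET ratio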
Target sequence (P97697 whole entry, looked up): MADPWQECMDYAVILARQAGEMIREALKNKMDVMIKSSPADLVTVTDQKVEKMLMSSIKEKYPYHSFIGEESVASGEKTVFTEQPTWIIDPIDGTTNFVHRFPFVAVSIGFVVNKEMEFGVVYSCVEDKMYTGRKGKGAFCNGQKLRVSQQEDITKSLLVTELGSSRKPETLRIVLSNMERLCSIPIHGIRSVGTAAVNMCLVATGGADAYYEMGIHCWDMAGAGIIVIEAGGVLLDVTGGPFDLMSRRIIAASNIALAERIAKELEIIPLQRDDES
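CHO-M1, 2000 cells/well, cultured 16–30 h; cpd up to 46 uM; carbachol (50 uM solution, stimulation buffer w/ 50 mM LiCl, pH 7.4), 30 min 37C; IP-One TR-FRET, 10 min RT; Ex 320/Em 665, 620; Hill-fit AC50.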
Lamin A splicing: qHTS Assay for Modulators of Lamin A Splicing | HeLa LMNA splicing GFP/RFP minigene ratio, 48 h | Potency, µM (top dose mostly 46.1 µM), for inactives: at the top dose ratio change, negative = inhibition, actives largely listed as inhibitors | 0.01% of 200,000 active | AID 1487, 2009; active = well fitted inhibition curve with a large enough effect in the signal ratio, with a control signal flat, not every such curve was filed as active; inconclusive = small, poorly fitted or top-dose-only effect, or effect the other way, or a change in a side signal; the % refers to the signal ratio; note: potency is the fitted concentration of half-maximal effect
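S3 HeLa stable clones carrying a lamin A-EGFP splicing minigene plus DsRed2 were seeded at 600 cells/well in Opti-MEM with 2% FBS, pin-dosed and incubated 48 h at 37°C. Acumen cytometry (488 nm) gave the GFP/RFP total-intensity ratio.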
IMPase Li cell: qHTS Assay for Identifying the Cell-Membrane Permeable IMPase Inhibitors: Potentiation with Lithium | Potency, µM (highest dose often 59.4 µM), without a hit: at the top dose activity, negative = IMPase inhibition, usual class: inhibitors | 0.35% of 210,000 active | CHO-M1 cells, IP1 TR-FRET (IP-One), carbachol + lithium; active = well fitted inhibition curve with a large enough effect; inconclusive = small, poorly fitted or top-dose-only effect; inactive = no such curve, though single readings can be large or run the other way;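 note: IP1 builds up when IMPase is blocked and the TR-FRET signal falls; potency is the fitted concentration of half-maximal effect; plate controls were basal vehicle for no effect and high inhibitor control for full effect; nearly all actives have a fitted effect of over 50% in size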
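Steps: plate 2000 CHO-M1 cells per well and culture 16–30 h; add compound and lithium; incubate 30 min, 37C; add d2-IP1 tracer and Eu cryptate anti-IP1 antibody in lysis buffer; read after 10 min at room temperature.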
* hit, by the source's call; ? = inconclusive; . = no result given; [ ] = remark or other dose. This is one part of a sample in which hits are shown more often than they occur. Unless noted, % is set by controls: 0 for no effect and ±100 for the full control effect.

SMILES	IMPase inh	Lamin A splicing	IMPase Li cell
CCC(=O)Nc1ccc(-c2csc(C)n2)cc1	.	3%	4%
Oc1ccc(Cc2cc(Cl)cc(Cl)c2O)cc1Cl	.	.	-2%
Cc1ccc(N=C2NC(=O)c3cc([N+](=O)[O-])ccc32)cc1	?	-3%	13µM*
CNc1ncnc2c1ncn2[C@@H]1O[C@H](COP(=O)(O)O)[C@@H](O)[C@H]1O	.	.	-27%
CC1CCC2(CC1)NC(=O)N(CC(=O)Nc1nc(-c3ccc(F)cc3)cs1)C2=O (stereo not drawn)	1	-15%	14µM*
Cc1sc2ncnc(Sc3ccccc3C(=O)O)c2c1C	.	-13%[46 µM]	4.5µM*
O=C(Nc1cccc(F)c1)N1CC[C@@]2(CCCNC2)C1	.	.	15%
O=C(Cn1nc(-c2ccccc2)c2ccccc2c1=O)Nc1ccc2c(c1)nc1n2CCOC1	8	-1%	-6%[38.3 µM]
c1ccc(-c2nc(-c3ccccc3)c(NC3CCCCC3)o2)cc1	.	.	-2%
CCOC(=O)c1c(-c2cccs2)csc1NC(C)=O	-2	1%	24%
Cn1c(Oc2ccccc2)nc2c1c(=O)n(Cc1ccc(Cl)cc1Cl)c(=O)n2C	-10	.	.
Cc1cccc(-n2ncc3c(NCCN4CCOCC4)ncnc32)c1	?	-7%	10µM*
CN(Cc1ccccc1)Cn1ccnc1	.	.	5%
Cc1onc(-c2ccccc2Cl)c1C(=O)NC(=S)NCC(=O)c1ccccc1	.	.	10µM*
O=C(CCCn1c(=O)c2cccn2c2ccccc21)Nc1cccc(Cl)c1	.	-18%[46 µM]	.
Cc1ccc(Cn2c(=N)c(C#N)cc3c(=O)n4cccc(C)c4nc32)cc1	.	.	9%
O=C(O)/C(Cc1ccc([N+](=O)[O-])cc1)=N/O	.	.	3%
COc1ccccc1NC(=O)C1=C(C)Nc2nc(-c3ccco3)nn2C1c1ccccc1F (stereo not drawn)	4	.	.
C[C@@H]1O[C@@H](n2cc(F)c(=O)[nH]c2=O)[C@H](O)[C@@H]1O	5	.	.
O=C1/C(=C\c2cccnc2)SC(=S)N1C1CCS(=O)(=O)C1 (stereo not drawn)	8	.	8%[38.3 µM]
COC(=O)c1ccccc1S(=O)(=O)N1CCc2nc(-c3ccc(OC)cc3C)c3c(c2C1)CO[C@@H](c1ccccc1)C3	.	-5%[9.22 µM]	4%
COc1ccc(-c2cn3c(C)c(C(=O)Nc4ccncc4)sc3n2)cc1	?	-10%	5.6µM*
NCCNC[C@H](O)CO	.	.	-2%
C[C@H]1OC(OC2C(O)[C@@H](O)C(OC3C(O)[C@@H](O)C(O)O[C@@H]3CO)O[C@@H]2CO)[C@H](O)C(O)C1N[C@H]1C=C(CO)[C@@H](O)[C@H](O)C1O (stereo partly drawn)	.	-3%	-11%
O=C1/C(=C/c2cccnc2)SC(=S)N1C1CCS(=O)(=O)C1 (stereo not drawn)	-3	20µM*	11%
SMILES	IMPase inh	Lamin A splicing	IMPase Li cell
O=C(CSc1nc2c(c(C(F)(F)F)n1)CCc1ccccc1-2)NCc1ccc(F)cc1	0	-2%	1%
CC(=O)N1CC2(CC2)CC1c1ccccc1 (stereo not drawn)	.	.	-9%
COc1ccc(N2CCN(CCNC(=O)c3ccc4c(c3)[nH]c(=S)n3c5ccccc5nc43)CC2)cc1	.	?	14µM*
CN(c1ccccc1)c1ncnc2c1cnn2C	.	2%[46 µM]	.
Nc1ncnc2c1ncn2[C@H]1O[C@@H](C(=O)OCCO)[C@@H](O)[C@H]1O	.	.	-5%
Cc1noc(C)c1-c1ccc2ncnc(N(C)Cc3ccco3)c2c1	.	?	-8%
CCC(C=C[C@@H]1OC(=O)C=C[C@H]1C)=C[C@H](C)CC=CC(C)=C[C@@H](C)C(=O)[C@@H](C)[C@H](O)[C@@H](C)CC(C)=CC(=O)O	.	.	11%
O=c1c2ccccc2oc2ccccc12	.	.	-2%
Cc1ccccc1-n1c(SCC(=O)NC(N)=O)nc2sc(-c3ccccc3)cc2c1=O	.	-9%	11µM*
Cc1ccccc1-n1c(SCC(N)=O)nc2sc(-c3ccccc3)cc2c1=O	1	-6%	10%[38.3 µM]
CC(C)C[C@@H](CC(=O)N[C@@H](CCCN)CC(=O)N[C@@H]1CCNC[C@H]1C(=O)N[C@H](CC(=O)N[C@@H](CCC(=O)O)CC(=O)O)CC(C)C)NC(=O)[C@@H]1CCCC[C@H]1N	.	.	12%
COC(=O)[C@H]1C[C@H]2CC[C@H](O)C[C@H]2N1Cc1c(F)cccc1Cl	.	.	-2%
COc1ccc(C2C=C(c3ccc(Br)cc3)Nc3nc(N4C(=O)CCC4=O)nn32)cc1 (stereo not drawn)	-11	7%	1%[38.3 µM]
CC(=O)Nc1ccc(-c2cc(-c3ccc(NC(C)=O)cc3)nc(-c3ccc(NC(C)=O)cc3)n2)cc1	.	1%	?
COc1cccc2cc(C(=O)C3=C(O)C(=O)N(Cc4ccco4)C3c3cccnc3)oc12 (stereo not drawn)	?	3%	10µM*
COc1cc2oc(=O)c(Br)c(C)c2c(OC)c1OC	?	4%	13µM*
COc1cc(-c2nn3c(-c4ccco4)nnc3s2)cc(OC)c1OC	-4	-13%	-6%[38.3 µM]
CC(Sc1cnc2ccccc2n1)C(=O)O (stereo not drawn)	?	-9%	13µM*
CC(Sc1ccc2ccccc2n1)C(=O)O (stereo not drawn)	?	8%	8.9µM*
Cc1ccc2c(=O)c(C(=O)c3ccc(F)cc3)cn(CC(=O)NCc3ccccc3Cl)c2n1	.	17%[46 µM]	.
COc1ccc(-c2cc(C(F)(F)F)nc(S(=O)(=O)CCCC(=O)Nc3cc(C)on3)n2)cc1OC	.	4µM*	2%
Cc1cc(C)n2nc(SCC(=O)Nc3ccccc3)nc2n1	17	-18%[46 µM]	-4%
COC(=O)CNC(=O)c1c(-c2ccccc2Cl)noc1C	11	3%	4%[38.3 µM]
O=C(C1=C(O)C(=O)N(Cc2ccccc2)C1c1ccncc1)c1ccco1 (stereo not drawn)	-22	3%	-23%
O=C(C1=C(O)C(=O)N(Cc2ccco2)C1c1cccnc1)c1cc2ccccc2o1 (stereo not drawn)	?	-1%	8.9µM*
SMILES	IMPase inh	Lamin A splicing	IMPase Li cell
O=C1CCC(=O)N1c1nc2n(n1)C(c1ccccc1)C=C(c1ccc(Br)cc1)N2 (stereo not drawn)	-17	0%	11µM*
NS(=O)(=O)c1ccc(NC(=S)NC(=O)c2ccc(-c3ccccc3)cc2)cc1	-7	-15%	11µM*
NS(=O)(=O)c1ccc(NC(=S)NC(=O)c2ccc3c(c2)OCO3)cc1	.	13%[46 µM]	-10%
C[C@@]12CC[C@@H]3c4ccc(O)cc4CC[C@H]3[C@H]1C[C@@H](O)[C@H]2O	2[20.6 µM]	?	-5%
COc1ccc2oc(-c3ccccc3)c(OC)c(=O)c2c1	-9	.	22%
COC(=O)N1C2=C(c3ccccc3[C@@H]1CC(=O)Nc1ccc3cc4ccccc4cc3c1)[C@@H]1C(=O)N(c3ccccc3)C(=O)[C@@H]1[C@H](C)C2	.	1%[9.22 µM]	7%
NC(=S)c1cc2ccc(O)cc2oc1=O	?	1%	3.2µM*
CC(=O)[C@@H]1CC[C@@H]2[C@@H]3CC=C4C[C@H](OS(=O)(=O)O)CC[C@@]4(C)[C@H]3CC[C@]21C	-1	.	.
COc1cccc(-c2cc(N(C)Cc3ccco3)ncn2)c1	.	?	1%
COc1ccccc1-c1cc(C(F)(F)F)nc(S(=O)(=O)CCCC(=O)Nc2cc(C)on2)n1	5	-21%	12%[38.3 µM]
COc1cccc(-c2nn3c(-c4ccco4)nnc3s2)c1	-7	-4%	11µM*
COc1ccccc1C(=O)Nc1nc2ccc(S(C)(=O)=O)cc2s1	.	-10%	10µM*
CCCOc1ccc(/C(O)=C2\C(=O)C(=O)N(CCCOC)C23C(=O)N(C)c2ccccc23)cc1 (stereo not drawn)	?	-5%	10µM*
